As a reminder, the inhibition is the drop in the measured response relative to a control, in per cent.

About 1,100 (0.33%) of roughly 330,000 compounds were called active. Rule as the data show it: active = inhibition above about 35%; inactive = the rest. This excerpt belongs to a sample that is enriched for actives.

The nature of the assay: lowers stimulated NF-kB luciferase signal in 697 B cells – cell-based, luminescence, uHTS, B-cell NF-kB inhibitor project, primary screen (AID 435022). Conditions: 697 B-cell NF-kB luciferase reporter, PMA/ionomycin, 16 h; at 4 µM; hits give high values.
Turning to `CN1CCN(CCCCOc2ccccc2-c2ccccc2)CC1`, the inhibition is -15% (inactive).

Take `COC(=O)c1ccc(C2C3=C(Nc4nnnn42)c2ccccc2OC3)cc1` (stereo not given): the inhibition was 3.54% (inactive). Take `C=CCSc1nc(N)cc(=O)[nH]1`: the inhibition is 36.8% (active). The same measure for `CCOc1ccc(/C=C2\SC(=S)N(NC(=O)c3ccncc3)C2=O)cc1OC`: -7.88% (inactive); for `CC(=O)Nc1nc(C)c(Cc2ccccc2)c(=O)[nH]1`: 16.1% (inactive). For the compound `OCCN1CCN(C(=S)c2ccc(-c3ccccc3)cc2)CC1`, the inhibition was 55.1% (active). On to `O=C(CN1C(=O)c2ccccc2S1(=O)=O)NC1CCCCC1`, for which the inhibition is 9.89% (inactive). Take `O=C(NCCCN1CCOCC1)c1cc(-c2ccc(Cl)cc2)on1`: the inhibition was 46.3% (active). Take `O=C(NCCCN1CCOCC1)c1cc(-c2cccc(O)c2)on1`: the inhibition was 14.1% (inactive).

As for `CCCC(C)NC(=O)C1CCN(C(=O)C2CC(=O)N(c3ccc(C)cc3)C2)CC1` (stereo not given), the inhibition was 10.2% (inactive).

For the compound `Cn1c(=O)n(C)c2cc(C(=O)Nc3ccc(Br)cc3)ccc21`, the inhibition was 9.51% (inactive). To `COc1cc2c(cc1OC)CN(C(=O)c1cc(=O)c3ccccc3o1)CC2` belongs -14.7% (inactive). For `CC(C)(C)c1ccc(OC2=CS(=O)(=O)c3ccccc32)cc1`, the inhibition was -29.9% (inactive). As for `CC(C)(C)c1ccc(Oc2ccc(N)cc2)cc1`, the inhibition was 79% (active). As to `Cc1cc(=O)oc2c(C(=O)c3ccccc3)c(OCC(N)=O)ccc12`, the inhibition was -14.5% (inactive). `C=CCN1C(=NC(=O)COc2ccccc2)SC2CS(=O)(=O)CC21` (stereo not given): the inhibition was -20.6% (inactive). With `S=C(c1ccc(-c2ccccc2)o1)N1CCCCC1`, the inhibition was -134% (inactive). For the compound `OCCCNc1nccc(-c2cc(Nc3cccc(Cl)c3)ncn2)n1`, the inhibition was 67.2% (active). The same measure for `O=Cc1c(NCCCN2CCCC2=O)c2ccccc2[nH]c1=O`: 4.36% (inactive).

Take `COc1ccc(OCC(=O)NN2Cc3ccccc3C2=N)cc1`: the inhibition was 0.554% (inactive). Turning to `CN(C(=O)CC(NC(=O)c1ccccc1)(c1ccccc1)c1ccccc1)c1ccccc1`, the inhibition is 12% (inactive). The same measure for `CCN(CCCNC(=O)c1ccc2c(c1)NC(=O)CN2C)c1cccc(C)c1`: -19.3% (inactive); for `O=C(CN1CCN(c2ccc(O)cc2)CC1)NC1CCCc2ccccc21` (stereo not given): 6.1% (inactive); for `CCCn1c(=NC(C)=O)c(C(=O)OCC)cc2c(=O)n3ccccc3nc21`: 4.14% (inactive).

Turning to `Cc1ccc(NC(=O)CSc2nnc(CNC(=O)c3ccccc3F)o2)cc1`, the inhibition was 0.808% (inactive). The same measure for `Cc1ccc(-n2ncc3c2CCCC3NC(=O)c2cnccn2)cc1C` (stereo not given): -27.6% (inactive); for `O=C(O)CN(Cc1ccco1)S(=O)(=O)c1ccccc1`: 18.8% (inactive). Turning to `O=C(O)c1n[nH]nc1-c1ccccc1`, the inhibition was 14.7% (inactive). To `Cc1ccc(C)n1-c1ccncc1` belongs 8.79% (inactive). To `COC1(C2=NCCN2)COc2ccccc2O1` (stereo not given) belongs 17.1% (inactive); to `O=C(CNC(=O)Cc1ccccc1)NCC(=O)OCC(=O)c1ccccc1Cl`, 12.5% (inactive); to `Cc1ccccc1C(=O)NNC(=O)CN1C(=O)c2ccccc2C1=O`, 8.67% (inactive). For the compound `O=C(Nc1ccc(-c2csc(Nc3cccc(C(F)(F)F)c3)n2)cc1)c1cccc(C(F)(F)F)c1`, the inhibition is -26.3% (inactive). Regarding `CC(=O)Nc1ccc(S(=O)(=O)NC2(C(F)(F)F)C(=O)Nc3c2c(=O)[nH]c(=O)n3Cc2ccccc2)cc1` (stereo not given), the inhibition is 3.75% (inactive).

With `COc1cc(NC(=O)C2CC(c3ccccc3O)=NO2)c(OC)cc1Cl` (stereo not given), the inhibition was 10.9% (inactive). As to `CN(C)CCCn1c(SCCN2C(=O)c3ccccc3C2=O)nc2ccccc2c1=O`, the inhibition is -8.89% (inactive).

For the compound `O=c1cc(-c2ccccc2)nc(N2CCCCC2)[nH]1`, the inhibition was 11.5% (inactive). As to `COc1cccc(Oc2ccc(N)cc2)c1`, the inhibition was -22.3% (inactive).

`O=C(OCCO)c1cc(Cl)c(C(=O)OCCO)cc1Cl`: the inhibition is 19.5% (inactive). Turning to `C[C@@H]1O[C@@H](OC[C@H]2O[C@@H](Oc3c(-c4ccc(O)cc4)oc4cc(O)cc(O)c4c3=O)[C@H](O)[C@@H](O)[C@@H]2O)[C@H](O)[C@H](O)[C@H]1O`, the inhibition is 3.19% (inactive). To `CCOC(=O)CSC1=N/C(=C/c2ccc(-n3cncn3)cc2)C(=O)N1C(C)=O` belongs 6.08% (inactive). To `CN(C(=O)COc1nnc(-c2cccs2)c(-c2cccs2)n1)c1ccccc1` belongs 2.99% (inactive). With `Cn1c(CCCOc2ccc(Cl)cc2Cl)n[nH]c1=S`, the inhibition is -42.5% (inactive). `Cc1ccc(O)c(NC(=O)COc2cc(C)ccc2C)c1`: the inhibition was 40.5% (active). `COc1ccc(CNC(=O)c2ccc(Br)s2)cc1OC`: the inhibition is -2.07% (inactive). For the compound `CC(NCc1cccs1)C(=O)Nc1cc(Cl)cc(Cl)c1` (stereo not given), the inhibition is 7.31% (inactive). Regarding `Cn1nc(C(F)(F)F)cc1-c1ccc(/C=C(\C#N)C(=O)c2cccc(C(F)(F)F)c2)s1`, the inhibition was -34.9% (inactive).

With `COc1cc2c(cc1OC)CN(C(=O)c1ccc(S(=O)(=O)N3CCCCCC3)cc1)CC2`, the inhibition is 22.3% (inactive).

In the case of `CC1(C)Cc2c(cnn2-c2cccc(F)c2)C(NC(=O)c2cc[n+]([O-])cc2)C1` (stereo not given), the inhibition was -12.6% (inactive). Regarding `O=C(c1ccco1)N1CCN(CC(=O)N(C2CCCCC2)C2CCS(=O)(=O)C2)CC1` (stereo not given), the inhibition was -18.1% (inactive). As for `CCOc1ccc(C(c2c(C)[nH][nH]c2=O)c2c(C)[nH][nH]c2=O)cc1OCC`, the inhibition is 35.5% (active).

Consider `Cc1cccc(C(=O)Nc2ccc(Oc3cnccn3)cc2)c1`, for which the inhibition was -6.59% (inactive). As to `C[C@@H]1C[C@@H]2O[C@H]2/C=C\C=C\C(=O)Cc2c(Cl)c(O)cc(O)c2C(=O)O1`, the inhibition is 83.8% (active). On to `COc1ccc(-c2cc(C(=O)NCCCN3CCOCC3)no2)cc1`, for which the inhibition was 28.1% (inactive). For the compound `COc1ccc(NC(=O)c2sccc2SCC#N)cc1`, the inhibition is 0.298% (inactive). On to `C/C(=N\Nc1nc(Nc2ccccc2)nc(N2CCOCC2)n1)c1cccs1`, for which the inhibition was 39.3% (active). Take `COc1ccc(C=C(C#N)C#N)c(CSc2ccccn2)c1`: the inhibition is 7.7% (inactive).

For the compound `CCOc1ccccc1C1CC(c2ccc(Cl)cc2)Nc2nc(N)nn21` (stereo not given), the inhibition was -1.91% (inactive). Consider `O=C(NCc1ccccc1CN1CCCC1)C1CCN(S(=O)(=O)c2ccc(Cl)cc2)CC1`, for which the inhibition is -7.16% (inactive).

With `CNc1ccc([N+](=O)[O-])cc1C(=O)O`, the inhibition is -7.67% (inactive). To `O=C(CSc1nc(-c2ccccc2)cs1)Nc1cccc([N+](=O)[O-])c1` belongs 1.61% (inactive); to `CCc1ccnc(NC(=O)Nc2ccc(OCc3ccccc3)cc2)c1`, 6.55% (inactive). Regarding `COc1ccc(C(=O)NC2CC(C)(C)Cc3c2cnn3-c2ccccc2C)o1` (stereo not given), the inhibition is 4.57% (inactive). As for `O=C(C1CCCN(S(=O)(=O)c2ccc([N+](=O)[O-])cc2)C1)N1CCCCC1` (stereo not given), the inhibition is -4.88% (inactive). Turning to `O=C(C1CCC1)N1CCN(S(=O)(=O)c2ccc([N+](=O)[O-])cc2)CC1`, the inhibition was 38.2% (active).

Regarding `COc1ccc(NC(=O)CSc2nc(SC)ns2)c(OC)c1`, the inhibition is -40% (inactive). `COc1cc(C(=O)NCc2nnc(SCC(=O)c3ccc(Cl)cc3)o2)cc(OC)c1OC`: the inhibition was 7.7% (inactive). For the compound `CCOc1ccc(C(=O)CCC(=O)NC2=NCCS2)cc1`, the inhibition is 21.2% (inactive). For the compound `CCn1c(O)c(N=NC(=O)c2cccc(S(=O)(=O)N3CCCCC3)c2)c2ccccc21`, the inhibition was -4.54% (inactive). The same measure for `CC[n+]1cc(C)ccc1/C=C/c1ccc(N(C)C)cc1`: 42.6% (active). With `Cc1[nH][nH]c(=O)c1C(c1ccc(-c2ccc(Cl)cc2)o1)c1c(C)[nH][nH]c1=O`, the inhibition is 15.2% (inactive). Consider `CCOc1cc(C(=O)N2CCc3cc(OC)c(OC)cc3C2)ccc1OC(F)F`, for which the inhibition was 39.7% (active). To `CC(=O)c1nc(N2C(=O)C3CC=C(C)CC3C2=O)sc1C` (stereo not given) belongs 23.1% (inactive); to `O=C(NOCc1ccccc1)c1cccc([N+](=O)[O-])c1`, -12.3% (inactive); to `CN1CCN(C(=O)CCc2nc(-c3ccc(Cl)cc3)no2)CC1`, -2.08% (inactive). The same measure for `CC(C)C[C@@H](N)c1nnc(SCC(=O)c2ccc(Cl)cc2)o1`: 67.6% (active). Take `Cc1ccccc1Cn1c2ccccc2c2cnn(CC(=O)NCc3ccco3)c(=O)c21`: the inhibition is -4.9% (inactive). Consider `CCCc1nc2c(C)cc(-c3nc4ccccc4n3C)cc2n1Cc1ccc(-c2ccccc2C(=O)O)cc1`, for which the inhibition was 44.7% (active).

`Cc1ccc(Cn2c(SCC(=O)N/N=C/c3ccccc3OCC(=O)O)nc3ccccc32)cc1`: the inhibition is 3.74% (inactive).

With `COc1cc(N=Cc2c(O)[nH]c3ccccc23)cc(OC)c1OC`, the inhibition was 45.5% (active).

Turning to `COc1ccc(S(=O)(=O)N2CCN(C(=O)c3cccs3)CC2)cc1OC`, the inhibition is 10.3% (inactive).

With `C=CC1=C(C(=O)O)N2C(=O)[C@@H](NC(=O)/C(=N/OCC(=O)O)c3csc(N)n3)[C@H]2SC1`, the inhibition is 21.7% (inactive). As to `COc1ccc(NC(=O)Nc2ccc3c(c2)C(=O)N([C@H](C)CO)C[C@H](C)[C@@H](CN(C)C(=O)Nc2ccc4c(c2)OCO4)O3)cc1`, the inhibition is -1.97% (inactive). As to `COC(=O)Cn1c2ccc(C)cc2c2nc(C)sc21`, the inhibition is 20.4% (inactive). The same measure for `CC(NC(=S)Nc1ccc(OC(F)F)cc1)c1ccc(F)cc1` (stereo not given): 2.48% (inactive); for `CC(=O)c1nc2ccccc2n1Cc1ccccc1`: 3.31% (inactive). `Cc1ccccc1-c1cc(C(=O)NCc2cccs2)n(CC2CC(c3cccnc3)=NO2)n1` (stereo not given): the inhibition is -9.9% (inactive). Turning to `CC1(C)Oc2ccc3ccc(=O)oc3c2/C(=C/NCCO)C1=O`, the inhibition was 5.05% (inactive). As for `CCOC(=O)c1c(C)n(C)c2ccc(OC)c(NS(=O)(=O)CC)c12`, the inhibition is -4.31% (inactive). The same measure for `Cc1cc(C)nc(N2CCC(C(=O)Nc3ccc4c(c3)OCCO4)CC2)n1`: -5.99% (inactive).

For the origin of these results see PubChem BioAssay AID435022 (Sanford-Burnham Center for Chemical Genomics, 2010).
